From PubChem BioAssay
Results filed as inconclusive are left out. Calls of active or inactive are those of the source.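 The calls were made as follows, unless noted: active = percent response above a set limit, the screen-wide mean plus 3 SD (cut at about 130% in these data); inactive = the rest.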

Assays:
[1] = yeast TOR pathway RPL19A-GFP modulators, primary screen, cell-based, S. cerevisiae, multiplex flow cytometry (AID 1862; in the data active = percent of DMSO control GFP below about 86%;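 also: lower values mimic rapamycin by blocking the RPL19A rise seen in DMSO cells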); settings: S. cerevisiae RPL19A-GFP strain, flow cytometry fluorescence, 3 h; at 10 µM; stronger effect = lower value
[2] = modulators of MEP2-GFP levels in yeast, primary screen, S. cerevisiae, multiplex flow cytometry (AID 1867;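 active = GFP response, as percent of the DMSO control, above the screen-wide mean plus 3 SD, about 139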;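 also: median GFP channel fluorescence of barcode-gated MEP2-GFP cells measured by flow cytometry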); settings: S. cerevisiae MEP2-GFP strain, 3 h, at 10 µM, stronger effect = higher value, 100% means same as DMSO wells
[3] = modulators of CIT2-GFP expression in yeast, primary screen, S. cerevisiae, GFP fusion, multiplex flow cytometry (AID 1870); settings: 3 h, at 10 µM, stronger effect = higher value;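 also: barcoded CIT2-GFP strain pooled with four other GFP strains with rapamycin as positive control; median GFP fluorescence per well over plate mean of DMSO wells so 100% = DMSO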
[4] = modulators of LAP4-GFP expression in yeast, primary screen, S. cerevisiae, multiplex flow cytometry (AID 1873;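 active = GFP signal, as percent of the solvent control, above the screen mean plus 3 SD, about 149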); settings: 3 h, at 10 µM, stronger effect = higher value
[5] = modulators of AGP1-GFP expression in yeast TOR pathway, primary screen, cell-based, multiplex flow cytometry, S. cerevisiae (AID 1887;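 active = GFP signal above the screen-wide mean plus 3 SD, that is over about 124.5% of the solvent control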;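 also: AGP1-GFP fusion strain of S. cerevisiae within a five-strain barcoded multiplex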); settings: 3 h, at 10 µM, stronger effect = higher value
[6] = inhibitors of CD8+ T cell-vesicle binding, pilot screen, LFA-1/ICAM-1 modulator project, MLPCN validation set, flow cytometry (AID 2523;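 active = response below a set limit, under 55% cells CD8-positive and vesicle-bound, and CD8 cells' 90th-percentile brightness under 279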;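 as to vesicle binding response: mean PE anti-B7-1 fluorescence of CD8+ cells relative to row control; 100% = QL9-loaded vesicles with DMSO vehicle in the same plate row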); settings: 2C mouse CD8+ T cells, at 7 µM, stronger effect = lower value; double positive events: measured here: CD8+/vesicle+ event percentage
[7] = target: Integrin beta-1 (Homo sapiens) + Integrin alpha-4 (Homo sapiens) (UniProt P13612+P05556); test: inhibition of HUTS-21 binding to VLA-4, pilot screen, VLA-4 allosteric modulator project, U937 cells, HUTS-21 mAb, flow cytometry, validation set (AID 2674;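 active = inhibition above 50%, about 3 SD of the validation set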;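 also: antibody binding induced by the VLA-4 ligand LDV present at three times its Kd; 0% = LDV ligand with antibody and no compound and 100% = antibody without LDV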); settings: HUTS-21 LIBS mAb binding, at 6.7 µM, stronger effect = higher value, binding induced by LDV ligand
Integrin beta-1 (Homo sapiens) + Integrin alpha-4 (Homo sapiens), sequence (P05556 whole entry, looked up): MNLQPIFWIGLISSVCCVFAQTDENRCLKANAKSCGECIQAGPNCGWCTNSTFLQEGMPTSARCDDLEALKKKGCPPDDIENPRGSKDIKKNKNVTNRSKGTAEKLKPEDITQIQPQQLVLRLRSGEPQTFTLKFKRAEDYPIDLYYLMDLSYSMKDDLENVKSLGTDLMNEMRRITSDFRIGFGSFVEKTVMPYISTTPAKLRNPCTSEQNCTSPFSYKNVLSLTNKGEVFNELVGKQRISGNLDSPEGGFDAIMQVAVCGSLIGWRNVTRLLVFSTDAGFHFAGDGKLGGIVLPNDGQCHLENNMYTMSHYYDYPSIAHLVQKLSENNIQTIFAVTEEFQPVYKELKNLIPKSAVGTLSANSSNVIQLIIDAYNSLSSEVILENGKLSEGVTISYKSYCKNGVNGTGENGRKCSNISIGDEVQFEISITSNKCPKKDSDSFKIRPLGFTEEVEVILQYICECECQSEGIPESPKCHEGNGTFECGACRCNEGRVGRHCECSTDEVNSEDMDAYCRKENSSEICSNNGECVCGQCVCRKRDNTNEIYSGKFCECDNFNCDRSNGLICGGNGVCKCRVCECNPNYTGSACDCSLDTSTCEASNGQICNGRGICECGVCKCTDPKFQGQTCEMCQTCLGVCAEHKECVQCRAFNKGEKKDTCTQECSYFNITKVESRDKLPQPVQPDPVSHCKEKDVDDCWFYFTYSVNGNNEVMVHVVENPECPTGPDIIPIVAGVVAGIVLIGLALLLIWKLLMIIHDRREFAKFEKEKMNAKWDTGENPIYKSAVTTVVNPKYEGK
Integrin beta-1 (Homo sapiens) + Integrin alpha-4 (Homo sapiens), sequence (P13612 whole entry, looked up): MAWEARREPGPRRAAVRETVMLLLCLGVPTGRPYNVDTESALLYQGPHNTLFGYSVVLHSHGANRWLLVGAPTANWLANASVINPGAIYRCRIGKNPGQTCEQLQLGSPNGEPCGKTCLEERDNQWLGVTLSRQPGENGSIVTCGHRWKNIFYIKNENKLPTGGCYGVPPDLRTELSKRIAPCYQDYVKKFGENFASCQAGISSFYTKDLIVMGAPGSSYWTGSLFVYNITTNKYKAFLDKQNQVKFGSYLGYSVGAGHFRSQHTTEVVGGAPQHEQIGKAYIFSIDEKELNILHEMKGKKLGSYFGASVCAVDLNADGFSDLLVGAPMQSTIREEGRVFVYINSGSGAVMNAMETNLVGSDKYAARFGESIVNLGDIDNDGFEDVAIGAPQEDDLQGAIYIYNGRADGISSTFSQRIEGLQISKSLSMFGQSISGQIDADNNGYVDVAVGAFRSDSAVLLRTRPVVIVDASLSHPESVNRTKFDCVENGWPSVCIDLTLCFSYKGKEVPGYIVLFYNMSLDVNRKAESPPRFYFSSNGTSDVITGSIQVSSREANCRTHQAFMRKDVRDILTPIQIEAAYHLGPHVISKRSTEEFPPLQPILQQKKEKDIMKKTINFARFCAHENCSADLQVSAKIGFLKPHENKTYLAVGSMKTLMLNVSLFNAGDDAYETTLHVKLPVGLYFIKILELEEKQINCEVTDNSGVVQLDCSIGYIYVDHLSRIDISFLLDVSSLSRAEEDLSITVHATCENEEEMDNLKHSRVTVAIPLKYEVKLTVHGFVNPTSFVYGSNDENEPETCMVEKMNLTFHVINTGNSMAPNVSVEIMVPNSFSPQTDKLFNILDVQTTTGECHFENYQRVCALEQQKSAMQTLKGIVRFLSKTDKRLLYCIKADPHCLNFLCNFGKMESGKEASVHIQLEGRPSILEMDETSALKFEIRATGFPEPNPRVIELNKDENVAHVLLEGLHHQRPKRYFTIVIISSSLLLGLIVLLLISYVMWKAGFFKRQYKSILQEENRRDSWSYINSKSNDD

[8] = superoxide lowering in aged yeast cells, pilot screen, validation compound set (AID 2706;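 active = superoxide response below 65% of plate, a cut near 3 SD across the whole screen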;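 also: yeast exposed to compound for one week at 30 degrees C before staining; 100% = mean of all compound wells on the same plate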); settings: S. cerevisiae aging, superoxide DHE fluorescence; at 10 µM; stronger effect = lower value
[9] = target: Beta-adrenergic receptor kinase 1 (Homo sapiens) (UniProt P25098); test: GRK2 binders displacing RNA aptamer, biochemical, validation, human GRK2, bead flow cytometry (AID 488806;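 active = aptamer binding inhibition above 30%, about 3 SD of noise from non-fluorescent compounds; inactive = inhibition at or below 30%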); settings: bead-bound GRK2, FAM-aptamer displacement, at 10 µM, stronger effect = higher value
Beta-adrenergic receptor kinase 1 (Homo sapiens), sequence (P25098 whole entry, looked up): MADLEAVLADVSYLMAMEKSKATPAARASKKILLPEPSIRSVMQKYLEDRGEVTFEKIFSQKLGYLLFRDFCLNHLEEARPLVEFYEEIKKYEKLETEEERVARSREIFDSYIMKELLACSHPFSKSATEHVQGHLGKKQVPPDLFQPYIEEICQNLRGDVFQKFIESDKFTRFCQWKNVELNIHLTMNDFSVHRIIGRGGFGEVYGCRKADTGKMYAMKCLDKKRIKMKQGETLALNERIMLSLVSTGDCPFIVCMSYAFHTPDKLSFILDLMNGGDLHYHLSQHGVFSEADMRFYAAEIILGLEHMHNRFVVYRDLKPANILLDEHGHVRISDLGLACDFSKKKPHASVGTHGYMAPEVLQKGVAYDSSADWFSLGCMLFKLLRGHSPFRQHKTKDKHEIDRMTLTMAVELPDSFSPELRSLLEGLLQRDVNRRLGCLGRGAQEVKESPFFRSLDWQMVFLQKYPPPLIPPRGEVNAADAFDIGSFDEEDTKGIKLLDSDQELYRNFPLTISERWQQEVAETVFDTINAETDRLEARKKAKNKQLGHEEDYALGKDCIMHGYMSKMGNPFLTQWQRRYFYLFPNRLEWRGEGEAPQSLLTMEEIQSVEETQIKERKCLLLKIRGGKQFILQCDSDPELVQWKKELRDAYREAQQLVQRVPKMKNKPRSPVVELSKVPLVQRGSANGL

[10] = target: Beta-2 adrenergic receptor (Homo sapiens) (UniProt P07550); test: beta2AR agonists driving receptor internalization, pilot screen, cell-based, FAP fluorogen, flow cytometry, validation set (AID 504459;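 active = percent response above 42, roughly 3 SD of non-fluorescent test compounds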;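 also: agonist-driven loss of surface beta2AR via internalization measured by FAP dye flow cytometry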); settings: Am2.2-beta2AR cells, FAP surface receptor flow cytometry; at 10 µM; stronger effect = higher value
Beta-2 adrenergic receptor (Homo sapiens), sequence (P07550 whole entry, looked up): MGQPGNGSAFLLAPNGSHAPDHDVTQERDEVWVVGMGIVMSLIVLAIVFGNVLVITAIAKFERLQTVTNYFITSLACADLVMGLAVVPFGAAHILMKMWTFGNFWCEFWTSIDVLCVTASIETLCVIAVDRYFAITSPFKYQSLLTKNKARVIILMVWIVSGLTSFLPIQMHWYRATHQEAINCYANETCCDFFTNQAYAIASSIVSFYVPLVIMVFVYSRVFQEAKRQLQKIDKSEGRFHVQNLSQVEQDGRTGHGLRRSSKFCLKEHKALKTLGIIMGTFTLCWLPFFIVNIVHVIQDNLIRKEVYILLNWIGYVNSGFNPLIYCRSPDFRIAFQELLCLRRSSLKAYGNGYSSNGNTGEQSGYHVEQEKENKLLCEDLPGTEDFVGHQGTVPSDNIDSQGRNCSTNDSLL

[11] = target: AP-2 complex subunit beta (Homo sapiens) (UniProt P63010); test: inhibitors of arrestin peptide binding to AP2, pilot screen, biochemical, validation set, GST-AP2 beads, flow cytometry (AID 504541;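 active = inhibition above 54%, about 3 SD of non-fluorescent compounds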;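 also: AP2 carries R879A mutation and is captured from E. coli lysate; bead-bound FITC arrestin peptide fluorescence measuring arrestin peptide binding to AP2; 0% = DMSO wells and 100% = excess unlabeled arrestin peptide control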); settings: FITC arrestin peptide, at 10 µM, stronger effect = higher value, AP2 beta2 appendage fragment, R879A mutant
AP-2 complex subunit beta (Homo sapiens), sequence (P63010 whole entry, looked up, the tested form may be a part, one chain of several): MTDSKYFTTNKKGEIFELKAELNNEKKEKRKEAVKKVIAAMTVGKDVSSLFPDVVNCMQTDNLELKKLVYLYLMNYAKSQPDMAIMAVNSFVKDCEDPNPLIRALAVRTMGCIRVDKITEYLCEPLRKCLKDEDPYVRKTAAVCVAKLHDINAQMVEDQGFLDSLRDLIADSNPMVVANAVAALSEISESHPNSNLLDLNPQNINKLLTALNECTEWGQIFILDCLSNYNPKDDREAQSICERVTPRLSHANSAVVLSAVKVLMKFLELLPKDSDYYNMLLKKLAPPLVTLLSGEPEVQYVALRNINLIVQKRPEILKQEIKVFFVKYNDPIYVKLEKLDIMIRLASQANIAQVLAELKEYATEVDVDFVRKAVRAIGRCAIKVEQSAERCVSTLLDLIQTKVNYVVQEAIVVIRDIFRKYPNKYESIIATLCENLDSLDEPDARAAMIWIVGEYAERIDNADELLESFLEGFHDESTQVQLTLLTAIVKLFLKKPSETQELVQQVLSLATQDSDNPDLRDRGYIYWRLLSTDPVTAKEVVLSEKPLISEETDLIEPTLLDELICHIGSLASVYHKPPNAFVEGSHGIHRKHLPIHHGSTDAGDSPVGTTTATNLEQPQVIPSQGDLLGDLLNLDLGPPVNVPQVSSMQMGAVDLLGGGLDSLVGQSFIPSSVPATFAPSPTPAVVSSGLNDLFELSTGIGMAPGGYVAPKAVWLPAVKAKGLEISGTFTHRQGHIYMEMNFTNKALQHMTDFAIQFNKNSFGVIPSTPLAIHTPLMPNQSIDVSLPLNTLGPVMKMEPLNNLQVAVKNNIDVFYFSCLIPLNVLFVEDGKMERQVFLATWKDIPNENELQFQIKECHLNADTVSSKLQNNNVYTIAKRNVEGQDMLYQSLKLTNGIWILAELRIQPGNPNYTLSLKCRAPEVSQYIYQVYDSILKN

[12] = yeast V-ATPase proton transport modulators, S. cerevisiae, pHLuorin, HTS validation (AID 504600; in the data active = response above about 15%;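 also: plate controls were DMSO for no effect and reference compound for full effect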); settings: S. cerevisiae pHLuorin cytosolic pH, at 10 µM, stronger effect = higher value
[13] = tested on: anti-desmoglein-3 scFv antibody binding to human DSG3; test: inhibitors of anti-DSG3 scFv binding to DSG3, pilot screen, biochemical, validation compound set, bead-based, flow cytometry (AID 588368;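 active = binding below the plate cutoff, the plate median minus 3 SD, with a reading above zero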;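 also: signal is the median channel fluorescence of bead-bound GFP antibody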); settings: Protein G beads, DSG3-Fc, scFv-GFP binding, at 10 µM, stronger effect = lower value
[14] = inhibitors of fungal efflux pumps CDR1, CDR2, MDR1, pilot screen, validation compound set, multiplex, phenotypic (AID 588506;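 active = efflux inhibition above 0.42, the validation set average plus 4 SD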;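 also: Nile Red retained in cells so higher fluorescence means more efflux inhibition; 0 = negative control wells and 1 = enniatin B 25 µM full block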); settings: S. cerevisiae pump-expressing triplex, Nile Red efflux flow cytometry; at 10 µM; stronger effect = higher value; the pumps come from Candida albicans
[15] = target: ATP-binding cassette sub-family B member 6 (Homo sapiens) (UniProt Q9NP58); test: ABCB6 transporter inhibitors, pilot screen, K562-ABCB6 cells, flow cytometry, validation set (AID 588550;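 active = inhibition above the screen-wide mean plus 3 SD, about 51%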;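 also: 0% = DMSO wells and 100% = benzethonium chloride 70 µM positive control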); settings: K562-ABCB6 porphyrin accumulation, 1 h, at 10 µM, stronger effect = higher value
ATP-binding cassette sub-family B member 6 (Homo sapiens), sequence (Q9NP58 whole entry, looked up): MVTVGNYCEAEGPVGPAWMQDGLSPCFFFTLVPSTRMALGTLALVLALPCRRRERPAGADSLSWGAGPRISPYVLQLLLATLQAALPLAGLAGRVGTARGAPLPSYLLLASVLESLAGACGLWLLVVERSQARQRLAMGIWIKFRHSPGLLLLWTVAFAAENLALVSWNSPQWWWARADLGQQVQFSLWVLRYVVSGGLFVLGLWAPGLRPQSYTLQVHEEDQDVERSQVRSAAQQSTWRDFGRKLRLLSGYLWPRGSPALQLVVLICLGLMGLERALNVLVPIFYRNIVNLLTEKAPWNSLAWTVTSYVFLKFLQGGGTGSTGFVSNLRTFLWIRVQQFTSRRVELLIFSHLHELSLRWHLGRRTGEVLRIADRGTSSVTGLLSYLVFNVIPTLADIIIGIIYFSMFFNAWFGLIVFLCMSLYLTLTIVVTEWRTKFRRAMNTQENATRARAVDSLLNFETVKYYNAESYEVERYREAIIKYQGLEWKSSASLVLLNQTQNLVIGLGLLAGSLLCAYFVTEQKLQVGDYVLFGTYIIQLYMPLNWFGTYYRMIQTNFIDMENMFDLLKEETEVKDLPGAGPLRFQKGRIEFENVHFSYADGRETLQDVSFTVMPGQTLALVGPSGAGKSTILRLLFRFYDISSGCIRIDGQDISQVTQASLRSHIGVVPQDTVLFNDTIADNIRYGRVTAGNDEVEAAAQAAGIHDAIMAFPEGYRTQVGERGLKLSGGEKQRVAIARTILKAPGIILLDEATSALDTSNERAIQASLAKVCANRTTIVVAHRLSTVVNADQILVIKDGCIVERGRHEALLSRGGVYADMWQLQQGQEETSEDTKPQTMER

[16] = promoters of myeloid differentiation in arrested cells, primary screen, cell-based, GFP/MAC1 double positive, flow cytometry, validation set (AID 588685;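 active = differentiation response of at least 50%, scaled between solvent and reference control, from cells with both markers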;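 also: compound exposure lasts four days before antibody staining and flow analysis; 0% = DMSO wells and 100% = 5 µM fulvestrant positive control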); settings: ER-HoxA9 marrow cells, stronger effect = higher value, normalized: vehicle 0, fulvestrant 100

Compound	percent of DMSO control GFP [1]	GFP response vs DMSO [2]	percent response of DMSO control [3]	GFP response vs DMSO [4]	GFP response, % of DMSO [5]	double positive events [6]	vesicle binding response [6]	inhibition [7]	superoxide response (% of plate) [8]	aptamer binding inhibition [9]	response [10]	inhibition [11]	response [12]	binding (% of control) [13]	efflux inhibition (fraction of control) [14]	inhibition [15]	differentiation response [16]
COCCCNc1nc2c([nH]1)c(=O)[nH]c(=O)n2C	104% (inactive)	99.6% (inactive)	105% (inactive)	112% (inactive)	114% (inactive)	63.1%	156% (inactive)	9.95% (inactive)	94.3% (inactive)	4% (inactive)	-17.8% (inactive)	13.3% (inactive)	6.45% (inactive)	98.5% (inactive)	-0.17 (inactive)	6% (inactive)	-5.97% (inactive)
CC(=O)N1CCN(c2ccc(NC(=O)/C=C/c3ccccc3)cc2)CC1	103% (inactive)	98.7% (inactive)	105% (inactive)	100% (inactive)	108% (inactive)	63.1%	168% (inactive)	2.93% (inactive)	76% (inactive)	-3% (inactive)	3.43% (inactive)	-6.59% (inactive)	3.19% (inactive)	107% (inactive)	0.39 (inactive)	-1% (inactive)	-11.9% (inactive)
COc1ccc(CCNc2ncnc3c2[nH]c2cc(OC)c(OC)cc23)cc1OC	97.2% (inactive)	126% (inactive)	111% (inactive)	82.5% (inactive)	98.7% (inactive)	64%	178% (inactive)	0.64% (inactive)	97.5% (inactive)	2% (inactive)	19.8% (inactive)	-1.78% (inactive)	3.11% (inactive)	101% (inactive)	-0.06 (inactive)	10% (inactive)	-0.82% (inactive)
c1ccc(Cn2nnc3cnccc32)cc1	104% (inactive)	101% (inactive)	104% (inactive)	106% (inactive)	107% (inactive)	57.9%	67.8% (inactive)	4.27% (inactive)	113% (inactive)	2% (inactive)	0.22% (inactive)	-12.1% (inactive)	0.84% (inactive)	102% (inactive)	0.33 (inactive)	9% (inactive)	-10.4% (inactive)
CC(C)(C)C(=O)N1CCCC1C(=O)O (stereo not drawn)	104% (inactive)	96.6% (inactive)	99% (inactive)	99.5% (inactive)	106% (inactive)	65.6%	141% (inactive)	4.84% (inactive)	95.6% (inactive)	11% (inactive)	-4.87% (inactive)	-2.34% (inactive)	-11% (inactive)	103% (inactive)	-0.04 (inactive)	2% (inactive)	11.8% (inactive)
Cc1ccsc1/C=C/C1=NCCCN1C	106% (inactive)	104% (inactive)	112% (inactive)	103% (inactive)	118% (inactive)	67.3%	168% (inactive)	-34.6% (inactive)	104% (inactive)	1% (inactive)	3.43% (inactive)	-5.94% (inactive)	1.52% (inactive)	104% (inactive)	-0.135 (inactive)	1% (inactive)	-3.11% (inactive)
CC1CCN(C(=O)Oc2ccccc2)CC1	105% (inactive)	111% (inactive)	103% (inactive)	102% (inactive)	107% (inactive)	57.9%	143% (inactive)	2.93% (inactive)	111% (inactive)	0% (inactive)	0.66% (inactive)	-6.8% (inactive)	0.42% (inactive)	101% (inactive)	0.045 (inactive)	5% (inactive)	-6.03% (inactive)
Cc1ccc(-c2nnc(-c3ccc4c(c3)OCO4)o2)cc1	103% (inactive)	106% (inactive)	109% (inactive)	121% (inactive)	115% (inactive)	57.9%	165% (inactive)	-2.82% (inactive)	98.9% (inactive)	-7% (inactive)	-16.4% (inactive)	6.09% (inactive)	2.28% (inactive)	99.9% (inactive)	0.04 (inactive)	2% (inactive)	-0.06% (inactive)
COc1ccc(NC2=C(Cl)C(=O)N(c3ccccc3)C2=O)c(OC)c1	105% (inactive)	110% (inactive)	107% (inactive)	106% (inactive)	109% (inactive)	60.1%	159% (inactive)	-1.09% (inactive)	94.5% (inactive)	1% (inactive)	1.18% (inactive)	0.15% (inactive)	1.06% (inactive)	97% (inactive)	-0.25 (inactive)	-3% (inactive)	-4.57% (inactive)
